Results on 39 compounds are retold here after PubChem BioAssay.

“And” between values parts separate entries of the source, which are not always exact repeats. Equal values may be shown once. The source made the active and inactive calls.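 How the source made its calls, unless noted: active means thallium flux through the channel raised or lowered by more than 3 SD from vehicle-only wells, actives on both sides; inactive means the rest.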

Tested on in one assay: not listed separately
Put plainly: growth inhibition of RCMB18 medulloblastoma cells, cell-based, cisplatin and BGB IC40 combos (AID 1671462).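 Further: cells exposed to compound for four days.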 Conditions: measured here: combination with cisplatin, at 0.5 µM, stronger effect = higher value.
For orientation: inhibition means the relative decrease from the control value, in per cent. As to `CC(=O)OCC(CCn1cnc2cnc(N)nc21)COC(C)=O`, the inhibition turned out to be 3.82%.
With `S=c1nc[nH]c2nc[nH]c12`, the inhibition is 30% and -22% and -77.2%.
On to `COc1c(N2CCNC(C)C2)c(F)cc2c(=O)c(C(=O)O)cn(C3CC3)c12` (stereo not drawn), for which the inhibition is -15.6% and 6.4%.
In the case of `CC1COc2c(N3CCN(C)CC3)c(F)cc3c(=O)c(C(=O)O)cn1c23` (stereo not drawn), the inhibition was -28.1% and -3.73% and 27.4%.
For the compound `O=C1c2c(O)ccc(O)c2C(=O)c2c(NCCNCCO)ccc(NCCNCCO)c21`, the inhibition is -18.9%.
Still for that read-out and setting: next, `CS(=O)(=O)OCCCCOS(C)(=O)=O`: -15.9% and -14.5%.
As to `O=C(O)CCCc1ccccc1`, the inhibition is -7.69%.

The same assay, now with this note: single agent, at 5 µM, stronger effect = higher value.
For `CC(=O)OCC(CCn1cnc2cnc(N)nc21)COC(C)=O`, the inhibition was -35%.
On to `S=c1nc[nH]c2nc[nH]c12`, for which the inhibition was -40.6% and 41.7% and -25.7%.
In the case of `COc1c(N2CCNC(C)C2)c(F)cc2c(=O)c(C(=O)O)cn(C3CC3)c12` (stereo not drawn), the inhibition is 4.79% and -5.12%.
On the same count and under the same terms, to `CC1COc2c(N3CCN(C)CC3)c(F)cc3c(=O)c(C(=O)O)cn1c23` (stereo not drawn) belongs -31.9% and -5.49% and -32%; to `O=C1c2c(O)ccc(O)c2C(=O)c2c(NCCNCCO)ccc(NCCNCCO)c21`, 55.2%; to `CS(=O)(=O)OCCCCOS(C)(=O)=O`, -7.92% and -9.74%.
`O=C(O)CCCc1ccccc1`: the inhibition stood at 28.4%.

Tested on in the next assay: not listed separately
Put plainly: growth inhibition of CRL1545 osteosarcoma cells, cell-based, cisplatin and BGB IC20 combos (AID 1671464; in the data active means inhibition above about 80%;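 further: cells exposed to compound for 96 hours before readout; 0% = vehicle DMSO and 100% = high DMSO killing control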). The following applies: at 0.5 µM, stronger effect = higher value.
Turning to `CC(=O)OCC(CCn1cnc2cnc(N)nc21)COC(C)=O`, the inhibition was -2.74% (inactive).
`S=c1nc[nH]c2nc[nH]c12`: the inhibition is -26.3% (inactive) and -12.8% (inactive) and -43.8% (inactive).
On the same count and under the same terms, to `COc1c(N2CCNC(C)C2)c(F)cc2c(=O)c(C(=O)O)cn(C3CC3)c12` (stereo not drawn) belongs -17.5% (inactive) and -1.12% (inactive).
Same read-out and setting: to `CC1COc2c(N3CCN(C)CC3)c(F)cc3c(=O)c(C(=O)O)cn1c23` (stereo not drawn) belongs -60% (inactive) and 4.59% (inactive) and -24.8% (inactive); to `O=C1c2c(O)ccc(O)c2C(=O)c2c(NCCNCCO)ccc(NCCNCCO)c21`, 65.5% (inactive).
The same measure, in the same setting: next, `CS(=O)(=O)OCCCCOS(C)(=O)=O`: -1.43% (inactive) and -28.8% (inactive).
`O=C(O)CCCc1ccccc1`: the inhibition is -23.7% (inactive).

Staying with this assay, now noted: measured here: with BGB IC20 combination, at 0.5 µM, stronger effect = higher value.
Turning to `CC(=O)OCC(CCn1cnc2cnc(N)nc21)COC(C)=O`, the inhibition was 4.75%.
On the same count and under the same terms, next, `S=c1nc[nH]c2nc[nH]c12`: -10.8% and -54.5% and -18%; `COc1c(N2CCNC(C)C2)c(F)cc2c(=O)c(C(=O)O)cn(C3CC3)c12` (stereo not drawn): -19.9% and -23.9%; `CC1COc2c(N3CCN(C)CC3)c(F)cc3c(=O)c(C(=O)O)cn1c23` (stereo not drawn): -68.3% and -3.25% and -47.6%.
For the compound `O=C1c2c(O)ccc(O)c2C(=O)c2c(NCCNCCO)ccc(NCCNCCO)c21`, the inhibition came out at 74%.
On the same count and under the same terms, next, `CS(=O)(=O)OCCCCOS(C)(=O)=O`: -7.16% and 14.9%.
On the same count and under the same terms, next, `O=C(O)CCCc1ccccc1`: -4.31%.

Staying with this assay, now noted: measured here: with cisplatin IC20 combination, at 0.5 µM, stronger effect = higher value.
With `CC(=O)OCC(CCn1cnc2cnc(N)nc21)COC(C)=O`, the inhibition is -8.9%.
`S=c1nc[nH]c2nc[nH]c12`: the inhibition was -34% and 8.01% and -56.8%.
The same measure, in the same setting: to `COc1c(N2CCNC(C)C2)c(F)cc2c(=O)c(C(=O)O)cn(C3CC3)c12` (stereo not drawn) belongs -18.3% and 8.22%; to `CC1COc2c(N3CCN(C)CC3)c(F)cc3c(=O)c(C(=O)O)cn1c23` (stereo not drawn), -59.4% and 8.51% and -13.4%; to `O=C1c2c(O)ccc(O)c2C(=O)c2c(NCCNCCO)ccc(NCCNCCO)c21`, 61.2%.
For `CS(=O)(=O)OCCCCOS(C)(=O)=O`, the inhibition is -0.178% and -50.7%.
Still for that read-out and setting: to `O=C(O)CCCc1ccccc1` belongs -36.4%.

Staying with this assay, now noted: single agent, at 0.05 µM, stronger effect = higher value.
Regarding `CC(=O)OCC(CCn1cnc2cnc(N)nc21)COC(C)=O`, the inhibition was -17%.
In the case of `S=c1nc[nH]c2nc[nH]c12`, the inhibition was 2.04% and -10.4% and -14.2%.
In the case of `COc1c(N2CCNC(C)C2)c(F)cc2c(=O)c(C(=O)O)cn(C3CC3)c12` (stereo not drawn), the inhibition was -13.6% and 2.79%.
On the same count and under the same terms, next, `CC1COc2c(N3CCN(C)CC3)c(F)cc3c(=O)c(C(=O)O)cn1c23` (stereo not drawn): -65.5% and -29.1% and 12%; `O=C1c2c(O)ccc(O)c2C(=O)c2c(NCCNCCO)ccc(NCCNCCO)c21`: 43.2%; `CS(=O)(=O)OCCCCOS(C)(=O)=O`: -16.2% and -23.2%.
The same measure, in the same setting: next, `O=C(O)CCCc1ccccc1`: -12.3%.

The same assay, now with this note: single agent, at 5 µM, stronger effect = higher value.
On to `CC(=O)OCC(CCn1cnc2cnc(N)nc21)COC(C)=O`, for which the inhibition stood at 5.18%.
With `S=c1nc[nH]c2nc[nH]c12`, the inhibition was 33.1% and 21.8% and 31.5%.
For the compound `COc1c(N2CCNC(C)C2)c(F)cc2c(=O)c(C(=O)O)cn(C3CC3)c12` (stereo not drawn), the inhibition is -53.5% and 15.1%.
As for `CC1COc2c(N3CCN(C)CC3)c(F)cc3c(=O)c(C(=O)O)cn1c23` (stereo not drawn), the inhibition was -39.6% and 8.31% and 10.5%.
On the same count and under the same terms, next, `O=C1c2c(O)ccc(O)c2C(=O)c2c(NCCNCCO)ccc(NCCNCCO)c21`: 99.2%.
Regarding `CS(=O)(=O)OCCCCOS(C)(=O)=O`, the inhibition was -7.55% and 21.7%.
Turning to `O=C(O)CCCc1ccccc1`, the inhibition was 9.33%.

Another assay concerns F380Y. Put plainly: modulators of BK channel variants, profiling panel, selectivity assay, cell-based, U2OS BacMam, thallium flux, beta subunits (AID 1259406).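 Further: initial slope of Thallos dye fluorescence rise after thallium is added; log ratio against the mean of 0.3% DMSO vehicle wells on the same plate.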 The following applies: at 30 µM.
On to `CC12CC3CC(C)(C1)CC(N)(C3)C2`, for which the log fold change Tl+ flux is 0.0112 (inactive).
For `CC(=O)OCC(CCn1cnc2cnc(N)nc21)COC(C)=O`, the log fold change Tl+ flux is 0.0311 (inactive).
The same measure, in the same setting: next, `S=c1nc[nH]c2nc[nH]c12`: -0.0324 (inactive).
As to `Oc1c(Cl)cc(Cl)c2cccnc12`, the log fold change Tl+ flux was 0.177 (active).
Take `CC1=NS(=O)(=O)c2cc(Cl)ccc2N1`: the log fold change Tl+ flux is -0.0365 (inactive).
The same measure, in the same setting: next, `OC(Cn1cncn1)(Cn1cncn1)c1ccc(F)cc1F`: 0.0166 (inactive).
On to `NCCc1ccc(O)c(O)c1`, for which the log fold change Tl+ flux was 0.0174 (inactive).
Still for that read-out and setting: next, `CN=C(NC#N)NCCSCc1nc[nH]c1C`: 0.0123 (inactive).
`COc1c(N2CCNC(C)C2)c(F)cc2c(=O)c(C(=O)O)cn(C3CC3)c12` (stereo not drawn): the log fold change Tl+ flux is -0.00177 (inactive).
Same read-out and setting: next, `CC1COc2c(N3CCN(C)CC3)c(F)cc3c(=O)c(C(=O)O)cn1c23` (stereo not drawn): 0.0183 (inactive); `O=C(C1CCCCC1)N1CC(=O)N2CCc3ccccc3C2C1` (stereo not drawn): 0.0282 (inactive).
Still for that read-out and setting: to `CCc1cc(C(N)=S)ccn1` belongs 0.0115 (inactive); to `CC1=C(/C=C/C(C)=C/C=C/C(C)=C/C(=O)O)C(C)(C)CCC1`, 0.0395 (inactive); to `CCCCNc1cc(C(=O)O)cc(S(N)(=O)=O)c1Oc1ccccc1`, 0.0239 (inactive).
On the same count and under the same terms, next, `O=c1[nH]cnc2[nH]ncc12`: 0.0236 (inactive); `O=C1c2c(O)ccc(O)c2C(=O)c2c(NCCNCCO)ccc(NCCNCCO)c21`: -0.0248 (inactive); `O=C(O)c1cc(=O)c2c(OCC(O)COc3cccc4oc(C(=O)O)cc(=O)c34)cccc2o1`: -0.0252 (inactive).
As for `CC(C)C(=O)Nc1ccc([N+](=O)[O-])c(C(F)(F)F)c1`, the log fold change Tl+ flux was 0.0165 (inactive).
Same read-out and setting: next, `CC(COc1ccccc1)N(CCCl)Cc1ccccc1` (stereo not drawn): -0.0529 (inactive).
The same measure, in the same setting: next, `CCCc1nc2c(C)cc(-c3nc4ccccc4n3C)cc2n1Cc1ccc(-c2ccccc2C(=O)O)cc1`: -0.0745 (inactive); `CC(=O)CC(c1ccccc1)c1c(O)c2ccccc2oc1=O` (stereo not drawn): -0.00266 (inactive); `NS(=O)(=O)c1cc2c(cc1Cl)NCNS2(=O)=O`: -0.0347 (inactive).
In the case of `CS(=O)(=O)OCCCCOS(C)(=O)=O`, the log fold change Tl+ flux was -0.0118 (inactive).
For `CCOC(=O)C1=C(C)NC(C)=C(C(=O)OC)C1c1cccc([N+](=O)[O-])c1` (stereo not drawn), the log fold change Tl+ flux is 0.00482 (inactive).
The same measure, in the same setting: to `COc1ccccc1OCCNCC(O)COc1cccc2[nH]c3ccccc3c12` (stereo not drawn) belongs -0.0291 (inactive); to `O=C(O)CCCc1ccccc1`, 0.0311 (inactive); to `NNCCc1ccccc1`, 0.0104 (inactive).
On the same count and under the same terms, next, `CC1Cc2ccccc2N1NC(=O)c1ccc(Cl)c(S(N)(=O)=O)c1` (stereo not drawn): 0.00177 (inactive); `CC(C)Cc1ccc(C(C)C(=O)O)cc1` (stereo not drawn): 0.0419 (inactive); `N[C@@H]1CONC1=O`: 0.0411 (inactive) and -0.0245 (inactive).
Still for that read-out and setting: to `CCN(Cc1ccncc1)C(=O)C(CO)c1ccccc1` (stereo not drawn) belongs 0.0305 (inactive); to `CCCc1cc(=O)[nH]c(=S)[nH]1`, 0.00762 (inactive).
With `O=C(O)c1cccnc1`, the log fold change Tl+ flux was -0.0113 (inactive).
`CC(C[N+](C)(C)C)OC(N)=O` (stereo not drawn): the log fold change Tl+ flux is 0.0115 (inactive).
Still for that read-out and setting: to `COc1ccc(Cl)cc1C(=O)NCCc1ccc(S(=O)(=O)NC(=O)NC2CCCCC2)cc1` belongs 0.0726 (inactive).
In the case of `N[C@@H](Cc1cc(I)c(Oc2cc(I)c(O)c(I)c2)c(I)c1)C(=O)O`, the log fold change Tl+ flux was -0.00167 (inactive).
Turning to `CC1(C)O[C@@H]2[C@@H](CO[C@@]3(COS(N)(=O)=O)OC(C)(C)O[C@@H]23)O1`, the log fold change Tl+ flux was -0.00202 (inactive).
With `COCCOC(=O)C1=C(C)NC(C)=C(C(=O)OC(C)C)C1c1cccc([N+](=O)[O-])c1` (stereo not drawn), the log fold change Tl+ flux was -0.0169 (inactive).
As to `NNC(=O)c1ccncc1`, the log fold change Tl+ flux was 0.00909 (inactive).
